The results in this text go back to PubChem BioAssay AID1053197 (The Scripps Research Institute Molecular Screening Center, 2014).

Hit rate of the full screen: of about 370,000 compounds, about 2,600 (0.7%) were called active.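 Rule for the calls: active = inhibition above a cutoff: mean of compounds within the control limits plus 3 SD of those (cut at about 17% in these data); inactive = the rest.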 This excerpt belongs to a sample that is enriched for actives.

For the assay, the target named is Sialate O-acetylesterase (Homo sapiens) (UniProt Q9HAT2). As to the kind of experiment: blockers of sialate O-acetylesterase activity-probe labeling – biochemical, fluorescence polarization, FP-Rh probe, 1536-well HTS, primary screen (AID 1053197).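 Note: 0% = plate median of compound wells and 100% = probe without SIAE protein.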 Conditions: SIAE FP-Rh probe binding, at 9.66 µM, hits give high values. A general note: In fluorescence polarisation assays a small probe gives low polarisation when free and higher when bound to something large.
Chain of Sialate O-acetylesterase (Homo sapiens) (Q9HAT2 whole entry, looked up): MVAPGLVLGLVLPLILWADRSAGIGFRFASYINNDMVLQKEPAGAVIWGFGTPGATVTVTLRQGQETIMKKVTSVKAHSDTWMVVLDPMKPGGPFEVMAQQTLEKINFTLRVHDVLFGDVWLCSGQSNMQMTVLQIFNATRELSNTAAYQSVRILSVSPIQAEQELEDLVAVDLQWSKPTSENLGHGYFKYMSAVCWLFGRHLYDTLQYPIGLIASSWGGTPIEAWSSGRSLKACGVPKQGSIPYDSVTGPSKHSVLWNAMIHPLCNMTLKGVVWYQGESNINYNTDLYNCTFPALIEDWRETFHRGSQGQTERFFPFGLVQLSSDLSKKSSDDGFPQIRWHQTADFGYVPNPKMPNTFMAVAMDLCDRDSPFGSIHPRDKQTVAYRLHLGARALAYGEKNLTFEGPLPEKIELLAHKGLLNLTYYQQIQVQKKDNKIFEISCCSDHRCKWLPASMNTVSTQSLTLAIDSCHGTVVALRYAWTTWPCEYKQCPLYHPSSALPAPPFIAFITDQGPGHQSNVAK
In general, inhibition refers to the drop in the measured response relative to a control, in per cent. In the case of `COc1ccccc1N1CCN(c2ccc([N+](=O)[O-])nc2)CC1`, the inhibition is 3.93% (inactive). With `O=C(c1ccncc1)N1CC[C@H]2[C@H](CCCN2Cc2ccc(F)cc2)C1` the figure was 2.68% (inactive); with `CCOC(=O)C1=C(c2ccccc2)O/C(=C(/C(=O)OC)C(F)(F)F)S1`, 36% (active). For `O=C(Nc1cccc(Cl)c1N1CCOCC1)c1cccnc1` the value was -7.61% (inactive); for `CCOC(=O)c1ccc(NNC(C)=O)c([N+](=O)[O-])c1`, 3.08% (inactive). With `CCC(C)c1ccc(O)c(/C=N/O)c1` (centres undefined) the figure was 23.1% (active); with `O=S(=O)(c1ccccc1)N1CCC(c2nc3ccccc3o2)CC1`, 6.75% (inactive).

On to `C/C(N)=C(/C#N)C(=O)COC(=O)C1=NN(c2ccccc2)C(=O)CC1`, for which the inhibition is 0.03% (inactive). With `CCn1c(=O)n(CC)c2cc(N3CCCC3)c(NC(=O)c3ccccc3Br)cc21` the figure was 17.9% (active); with `Nc1ccc2nc3c(=O)[nH]c(=S)[nH]c3nc2c1`, 31.8% (active); with `COc1ccc(Cn2ccc3ccc(-c4ccc5ccn(Cc6ccccc6C)c5c4)cc32)cc1`, 1.75% (inactive).

Regarding `CCc1ccc(NC(=O)C(C)OC(=O)/C=C/c2cccc([N+](=O)[O-])c2)cc1` (centres undefined), the inhibition is -4.1% (inactive). For `CCOC(=O)[C@]12CCCCC/C=C\1N(Cc1ccc(OC)cc1)C(=O)[C@H]2CC(=O)NCCCN1CCCC1=O` the value was 4.21% (inactive). For `Cc1ccc(/C=N/NC(=O)c2cc3ccccc3cc2O)o1` the value was 21.5% (active); for `COc1cccc(N2CCN(CC(=O)N(C)Cc3ccc(F)cc3)CC2)c1`, 1.64% (inactive). With `C=C(C)C#CC(Cc1ccccc1)NCC1CC1` (centres undefined) the figure was 4.41% (inactive); with `COc1ccc(CCNc2ncnc3nc[nH]c23)cc1OC`, 32.2% (active); with `Cc1nn(-c2ccccc2)c(C)c1NC(=O)COC(=O)c1cc(Cl)ccc1O`, -4.36% (inactive).

On to `CN(C)S(=O)(=O)c1cccc(C(=O)N/N=C\c2ccco2)c1`, for which the inhibition was 1.17% (inactive). For `COc1ccc(CCNc2nc3ccc(C)cc3n3cnnc23)cc1OC` the value was -5.53% (inactive); for `Cc1ccccc1CS(=O)(=O)Cc1ccc(C(=O)Nc2ccc(Cl)cc2)o1`, -4.56% (inactive); for `Cc1[nH]c2ccccc2c1C(=O)CSCC(=O)O`, 30.1% (active).

With `Cc1ccc(CN2CCCCC(NC(=O)C3CCCCC3)C2=O)cc1` (centres undefined), the inhibition is -2.58% (inactive). For `Clc1ccc(-n2c(SC/C=C/c3ccccc3)nnc2-c2ccco2)cc1` the value was 6.61% (inactive); for `Cc1ccc(NC(=O)Nc2cc(C)nn2-c2ccccc2)cc1`, 0.39% (inactive); for `CC(=O)N1CCCN(C2=Nc3ccccc3Sc3ccccc32)CC1`, 13.5% (inactive). For `CCOC(=O)C1(Cc2ccccc2)CCN(Cc2cn(C(C)=O)c3ccccc23)CC1` the value was -0.8% (inactive); for `CS(=O)(=O)N1CCN(C(=O)CSc2ccccc2)CC1`, -3.36% (inactive).

`O=C(CN1CCCc2ccccc21)NCc1ccc(F)cc1`: the inhibition is 7.37% (inactive). For the compound `O=C(CSc1nnc(COc2ccccc2)n1-c1ccc(Cl)cc1)Nc1ccc2c(c1)OCO2`, the inhibition was -2.77% (inactive). On to `CN(CCO)c1cccc2c1S(=O)(=O)N(Cc1cn(Cc3ccc(C(F)(F)F)cc3)nn1)Cc1ccccc1O2`, for which the inhibition is -1.94% (inactive).

On to `C[C@H]1CCC/C=C/C(=O)c2c(O)cc(O)cc2CC(=O)O1`, for which the inhibition is 5.43% (inactive). For `NC(=O)C1(N2CCCCC2)CCN(C(=O)c2ccc(C#Cc3ccccc3)o2)CC1` the value was -5.47% (inactive). As for `O=c1[nH]n(-c2ccc([N+](=O)[O-])cc2)c(=O)c2ccccc12`, the inhibition is 31.2% (active). For `CCC(Oc1ccccc1)C(=O)OCC(=O)Nc1c(C)nn(-c2ccccc2)c1C` (centres undefined) the value was 5.85% (inactive); for `CCC(=O)Nc1ccc2c(c1)C(=O)N(C)[C@@H]1CC[C@@H](CC(=O)NCCc3ccccc3)O[C@H]1CO2`, 1.28% (inactive). With `O=C(NCc1cccs1)C1CCCN(S(=O)(=O)c2ccc([N+](=O)[O-])cc2)C1` (centres undefined), the inhibition is 3.31% (inactive). For `O=C(NC1CCC1)c1ccc(C#CC2CC2)cn1`, the inhibition is 3.02% (inactive). Turning to `CC1(C)CC(=O)C(N=Nc2ccc(S(=O)(=O)N3CCCCCC3)cc2)=C(O)C1`, the inhibition is -6.58% (inactive).

Consider `CC(CCN1CCC(C(O)(c2ccccc2)c2ccccc2)CC1)Oc1ccc(C(F)(F)F)cc1` (centres undefined), for which the inhibition is 8.83% (inactive). With `CSc1ccc(C=Nn2c(-c3ccc(F)cc3)n[nH]c2=S)cc1` the figure was 2.39% (inactive).

As to `C/C(=N\NC(=O)c1cccnc1)c1ccc(-n2ccnc2)cc1`, the inhibition is 2.74% (inactive).

Consider `COC(=O)CC1CCc2cc(C)cc(C(CC(C)C)NC(=O)[C@H](CC(C)C)NC(=O)OCc3ccccc3)c2O1` (some centres undefined), for which the inhibition was 4.19% (inactive). With `CN(C)[C@H]1CCN(c2cccc3c2S(=O)(=O)N2CC[C@H](C2)O3)C1` the figure was -4.89% (inactive); with `Clc1ccc(-n2c(COc3ccccc3)nnc2SCc2nc3ccccc3[nH]2)cc1`, -2.83% (inactive). On to `COC(=O)[C@]12C[C@H](CC(=O)N3CCOCC3)C(=O)N(Cc3ccc(Cl)cc3Cl)C1=C[C@H](C(C)C)O[C@@H]2C1CC1`, for which the inhibition was 7.42% (inactive). For `CC1CCCCC1NC(=O)/C(C#N)=C/C=C/c1ccccc1[N+](=O)[O-]` (centres undefined), the inhibition is 17.2% (active). With `CCOc1ccc(/C=N/OCC(=O)NCc2cccs2)cc1` the figure was -7.11% (inactive); with `COC(=O)[C@@]12CCCCC3=C1N(CCC3)C(=O)[C@H]2CC(=O)NCc1cccc2ccccc12`, 3.42% (inactive). With `CCCCC(CC)CNC(=O)C(=O)C1C(=O)Nc2ccccc21` (centres undefined) the figure was 4.38% (inactive); with `C[C@H](C(=O)N(C)c1ccccc1)[C@@H](O)c1ccc(Cl)cc1`, -3.9% (inactive); with `Cc1nc(-c2ccc(Cl)cc2)sc1C(=O)NN`, 17.1% (active). For `C[C@@H](NC(=O)c1ccccc1OCC(=O)Nc1ccc(I)cc1)C(=O)N(C)Cc1ccccc1` the value was -10.2% (inactive); for `C[C@@H]1CN([C@@H](C)CO)C(=O)c2cccc(NC(=O)Nc3cccc4ccccc34)c2O[C@H]1CN(C)S(=O)(=O)c1ccccc1F`, -1.21% (inactive). With `CN(Cc1ccc(C(F)(F)F)cc1)C(=O)[C@H]1O[C@@H](n2cnc3c(N)ncnc32)[C@H](O)[C@@H]1O`, the inhibition was 81.3% (active). For `Cc1ccc(C)c(NC(=O)NNC(=O)c2ccc3ccccc3c2O)c1` the value was 13.1% (inactive); for `CCOC(=O)c1cc2cc(-c3c(C(=O)OCC)oc4cc(O)cc(O)c4c3=O)ccc2o1`, 17.1% (inactive); for `COCC1CCN(C(=O)c2ccc3oc(Cc4ccccc4)nc3c2)C1` (centres undefined), -5.51% (inactive). With `Cn1c(CC(=O)Nc2ccc(F)cc2)nnc1SCC(=O)NC1CCCCC1` the figure was 2.38% (inactive). For `COP(=O)(O)CNC(=O)OCc1ccccc1` the value was 0.82% (inactive); for `Cc1ccc(-n2c(SCC(=O)Nc3cccc4ccccc34)nnc2-c2ccco2)cc1`, -4.95% (inactive); for `FC(F)(F)c1cccc(Cn2ccc3ccc(-c4ccc5ccn(Cc6ccccc6)c5c4)cc32)c1`, -4.98% (inactive). With `CCOc1ccc(Cn2c(SCCCCC#N)nc3c2c(=O)n(C)c(=O)n3C)cc1OCC`, the inhibition was 25.8% (active).

For the compound `CN(Cc1ccc(CNC[C@H]2O[C@@H](n3cnc4c(N)ncnc43)[C@H](O)[C@@H]2O)o1)S(C)(=O)=O`, the inhibition is -0.06% (inactive). For `CCOC(=O)C1Sc2[nH]c(=O)sc2C(c2ccc(Cl)cc2)C1C(=O)OCC` (centres undefined) the value was 24.7% (active); for `C/C=C/c1ccc(OCC(=O)OCC(=O)Nc2c(C)nn(-c3ccccc3)c2C)c(OC)c1`, 18.3% (active); for `CSc1ccc(Oc2cccc3c2S(=O)(=O)N([C@H](C)c2ccccc2)C[C@@H](COCc2ccccc2)O3)cc1C`, -4.88% (inactive). With `Cc1nc(N2CCOCC2)sc1C(=O)NN` the figure was 4.29% (inactive); with `CCCCn1c(N)c(N(CCC(C)C)C(=O)c2ccc([N+](=O)[O-])o2)c(=O)[nH]c1=O`, 1.61% (inactive); with `CCC(C)[C@@H](C(=O)OC)N(CCc1cn(Cc2ccccc2)nn1)S(=O)(=O)c1ccccc1Br` (some centres undefined), -2.68% (inactive).

On to `Cc1nc(-c2ccc(Cl)cc2)sc1C1(C)CC(c2ccc(Br)cc2)=NO1` (centres undefined), for which the inhibition was -4.52% (inactive).

For the compound `C=CCN(Cc1ccc2c(c1)OCO2)C(C#CC1CC1)C(C)(C)C` (centres undefined), the inhibition was 4.36% (inactive). For `Cc1ccc(C(=O)CCC(=O)N(C)CC(=O)Nc2c(Cl)cccc2Cl)cc1` the value was 4.52% (inactive); for `CC(=O)OC12CCCN(C1)/C(=C/c1ccncc1)C2` (centres undefined), 0.93% (inactive); for `Cc1ccc(NC(=S)NCCN2CCOCC2)cc1`, 57.3% (active). With `CCOc1ccc(NC(=O)CSc2nc3ccccc3c(=O)n2Cc2cccs2)cc1` the figure was 0.33% (inactive). For `COc1ccc(NS(=O)(=O)c2ccc(N3CCOCC3)c(NC(=O)c3ccccc3Br)c2)cc1` the value was -4.27% (inactive). As to `CCOC(=O)c1c(C)nn(-c2ncccc2NC(=O)CCC(=O)O)c1C`, the inhibition is 19.8% (active).

In the case of `CC(C)/C=N/NC(=O)c1cc(Br)ccc1O`, the inhibition is 19.5% (active). For `CCOC(=O)c1ccccc1N1C(=O)C2Sc3[nH]c(=O)sc3C(/C=C/c3ccccc3)C2C1=O` (centres undefined) the value was 15.9% (inactive). With `COC[C@@H]1CCCN1c1ccc2c(c1)O[C@H](C)CCN(C1CC1)S2(=O)=O` the figure was -0.33% (inactive); with `Cc1cc(=O)[nH]c(SCC(=O)Nc2ccc(Cl)cc2C)n1`, 1.99% (inactive). With `CCOC(=O)N1CCN(C(=O)C[C@H]2C[C@@]3(C(=O)OC)C(=C[C@H](C(C)(C)C)O[C@@H]3C)N(Cc3ccc(Cl)cc3Cl)C2=O)CC1` the figure was 4.46% (inactive); with `COc1ccc(/C=C2\CC3(OC(C)=O)CCCN2C3)cc1` (centres undefined), 5.11% (inactive). Regarding `Cc1cc2ccccn2c1C(=O)c1cccc(S(=O)(=O)N2CCOCC2)c1`, the inhibition was -6.52% (inactive). With `c1ccc(CNCc2ccc(CNCc3ccccc3)cc2)cc1` the figure was -0.12% (inactive); with `Cc1ccccc1CN1CCCCC(NC(=O)Nc2ccccc2F)C1=O` (centres undefined), 1.41% (inactive); with `O=C(Nc1cccc(Cc2ccccc2)c1)Nc1ccc2nc([C@@H]3O[C@H](CO)[C@@H](O)[C@H](O)[C@H]3O)[nH]c2c1`, 21% (active). With `CC(C)(C)OC(=O)NCc1cc(F)ccc1/C=C/S(=O)(=O)NCCc1ccccc1` the figure was -1.86% (inactive).
